# FBA Mtb inh = Mtb fructose-bisphosphate aldolase inhibition. P9WQA3. purified M. tuberculosis FBA, fluorescence read-out. inhibition, % at 1 µM. 360,000 compounds, 2.3% hits. AID 588726; in the data active means inhibition above about 27%;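 further: 0% = vehicle and 100% = reference inhibitor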
# GDH-TPI inh = inhibits GDH-TPI coupling enzymes, artifact for Mtb FBA screen; GDH-TPI coupled enzyme counterscreen, NADH absorbance; inhibition, % at 4.8 µM; 360,000 compounds, 1.2% hits; AID 588335; in the data active means inhibition above about 30%;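 further: 0% = DMSO wells and 100% = wells lacking the enzyme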
# Bead autofluor = compound fluorescence in toxin protease inhibitor counterscreen | compound autofluorescence counterscreen, microsphere flow cytometry; hits give high values | fluorescence intensity (concentration not given with the values) | 360,000 compounds, 3.1% hits; in the data active means fluorescence intensity above about 16000; inconclusive means no clear call, values can overlap the other calls
# BoNT F protease = blocks Botulinum neurotoxin F light chain protease; Multiplex microsphere protease cleavage assay, flow cytometry; inhibition, % at 10 µM; 360,000 compounds, 0.22% hits; in the data active means inhibition above about 35%, passing the limit was not always enough; inconclusive means no clear call, values can overlap the other calls; further: plate controls were buffer without enzyme for full effect and enzyme alone for no effect
# BoNT-A LC inh2 = BoNT A light chain protease inhibition | 360,000 compounds, 0.17% hits | multiplex microsphere protease substrate cleavage, flow cytometry | AID 588499 | inhibition, % at 10 µM; further: plate controls were buffer without enzyme for full effect and enzyme alone for no effect
# Anthrax LF inh2 = inhibitors of Bacillus anthracis lethal factor protease; multiplex microsphere protease cleavage assay, LF; inhibition, % at 10 µM; 360,000 compounds, 0.12% hits; AID 588501; further: plate controls were buffer without enzyme for full effect and enzyme alone for no effect
# The depositor's hits bear a star; ? = inconclusive; . = no result given. Sampled rows, rich in hits. Any-hit rate of the full collection: about 6.6%. Unless noted, no stated cut-off is given here; in the data, active means inhibition above about 30%; inconclusive means no clear call, values can overlap the other calls; inactive means below that.
SMILES,FBA Mtb inh,GDH-TPI inh,Bead autofluor,BoNT F protease,BoNT-A LC inh2,Anthrax LF inh2
COc1ccccc1OCCNc1ccc(S(=O)(=O)N2CCCC2)cn1,0,-2,.,.,.,.
COc1ccc(NC(=O)CN(c2ccc(C)cc2)S(=O)(=O)c2c(C)nn(C)c2C)cc1,3,1,4489,3,0,-2
C=CCn1c(Cc2cccs2)nnc1SCC(=O)Nc1cccc(OC)c1,0,8,16319*,1,1,-2
Nc1nc(CN2CCN(c3ccccn3)CC2)nc(Nc2ccc(F)cc2)n1,-1,8,16591*,-1,0,-2
O=C(c1ccc(COc2ccccc2[N+](=O)[O-])o1)N1CCCCC1,6,-4,19870*,-1,0,-1
COc1ccc(OCc2nnc(SCC(=O)N3C(C)CCCC3C)o2)cc1 (stereo unspecified),-1,-1,3143,-23,-1,6
COc1ccc(OC)c(-c2nnc3n2N=C(c2ccc(OC)c(OC)c2)CS3)c1,2,34*,2859,4,0,-3
O=C(CSc1ccc(-c2ccccn2)nn1)Nc1ccc(F)c(F)c1,1,7,?,-10,-2,-4
CC1(C)CC(NC(=O)C23CCC(C)(/C(=N/O)C2)C3(C)C)CC(C)(C)N1 (stereo unspecified),3,25,22387*,-1,?,0
CSc1ccccc1C(=O)NCC1CCCO1 (stereo unspecified),0,-10,18506*,9,5,-2
O=C(Nc1nnc(SCCN2CCOCC2)s1)C1CC(=O)N(c2ccccc2)C1 (stereo unspecified),-1,2,5286,6,0,3
O=C(Nc1ccc2c(c1)OCCO2)c1[nH]c(C(F)(F)F)nc1-c1ccccc1,4,.,5227,2,0,3
C=CCn1c(Cc2csc(N)n2)nnc1SCC(=O)Nc1ccccc1C(F)(F)F,0,2,23049*,-3,-1,2
O=C1C(Oc2ccccc2)C(c2ccc3c(c2)OCO3)N1CCc1ccc(F)cc1 (stereo unspecified),2,33*,10482,2,0,-3
COc1cc2[nH]c(=S)n(C3CC3)c(=O)c2cc1OC,2,18,4301,-2,-1,-4
Cc1ccc(C23CC4CC(CC(C(=O)NC(C)C(N)=O)(C4)C2)C3)cc1 (stereo unspecified),2,-5,5969,-5,0,-2
CCc1ccc(NC(=O)c2cccnc2)cc1,1,-1,21122*,-5,?,-2
CCn1c(SCc2nc(-c3ccccc3)no2)nnc1-c1ccco1,1,-1,23800*,-6,-3,-4
COc1cccc2cc(-c3ccccc3)c(=O)oc12,3,-1,2546,2,0,-4
O=C1C=C(NCc2ccccc2)C2(CCCCC2)O1,-4,3,22250*,4,3,1
COc1ccc(OC)c(-c2cc(C(=O)NCCCn3ccnc3)no2)c1,1,11,24152*,-4,-3,-7
CC(=O)Oc1c(-c2ccco2)oc2ccccc2c1=O,22,44*,4225,-7,0,-2
CCn1c(SCC(=O)Nc2nc3ccc(OC)cc3s2)nc2c1c(=O)n(C)c(=O)n2C,-1,0,21795*,4,5,-5
Cc1cc(C(=O)NNC(=O)c2ccccc2[N+](=O)[O-])c(C)o1,0,1,6407,-5,0,1
COc1cc2c(cc1OC)C(c1ccccc1)N(C(=O)c1ccco1)CC2 (stereo unspecified),1,-7,5984,-4,0,-6
SMILES,FBA Mtb inh,GDH-TPI inh,Bead autofluor,BoNT F protease,BoNT-A LC inh2,Anthrax LF inh2
CCCCOc1ccc(-c2n[nH]c(=S)n2Cc2ccccc2)cc1,6,5,3674,34*,2,-11
CC1(C)CC(=O)c2cc(OCC(=O)N3CCN(c4ccccc4F)CC3)ccc2O1,18,7,12684,-8,-1,-2
CCOC(=O)c1c(-c2ccccc2)oc2ccc(OCC(=O)NNC(=O)CCCC(=O)O)cc12,157*,5,3520,26,-1,6
COc1ccc(-c2cncc3nccn23)cc1OC,6,10,4079,-3,-1,-8
N#Cc1cc2c(nc1SCC(=O)O)CCCCC2,-1,6,4649,-6,0,-4
CCN(CC)S(=O)(=O)c1ccc(N2CCCCC2)c(NC(=O)C2=COCCO2)c1,1,4,6323,-4,2,-2

# Screening results as filed in PubChem BioAssay.
